Source: PubChem BioAssay (NCATS)
Results filed as inconclusive are left out. The source made the active and inactive calls. The call rests on the fitted dose curve; in most records, active means well fitted activation curve with a large enough effect; inconclusive means small, poorly fitted or top-dose-only effect; inactive means no such curve, though single readings can be large or run the other way.

test: qHTS for Activators of Parkin Expression: LOPAC Validation Assay (FLuc Reporter) (AID 720573); conditions: Cell line, PRKN promoter firefly luciferase reporter, vehicle wells = 0, positive control = 100%; series mostly up to 46.1 µM
Text: Parkin is an E3 ubiquitin ligase localized in the cytosol of cells expressed in many tissues, including brain, skeletal muscle, heart and liver tissues. One hour after stress induction by mitochondrial uncouplers (which mimic mitochondria damage by decreasing the mitochondrial inner membrane electrochemical gradient that is used to produce ATP), Parkin translocates from the cytosol to mitochondria in many cultured cell types, including neurons and HeLa cells. Administration of other mitochondrial poisons, such as Paraquat and azide in cells lacking mitochondrial DNA (mtDNA), induces Parkin translocation to mitochondria. […] It was proposed that Parkin (together with Pink1) mediates a mitochondrial quality control pathway to maintain organelle population fidelity by removing damaged mitochondria. Understanding the normal physiologic role of Parkin (and Pink1) may uncover novel treatment strategies for sporadic Parkinson's disease patients with mutation in these genes.
A cell based qHTS in 1536 well format was developed assess modulation of Parkin expression using a neuronal cell line that stably expresses a stably expresses a luminescent coincidence reporter (FLuc and NLuc reporters) behind the Parkin promoter. The LOPAC library is used to validate the assay for quantitative high-throughput screening. The data herein reports the signal from the FLuc reporter. An increase in this signal = activation of Parkin expression. For this assay , a positive control normalized signal increase corresponding to a high quality qHTS curve class in both luminescent channels is the desired outcome for this assay.
NIH Chemical Genomics Center [NCGC]
NIH Molecular Libraries Probe Centers Network [MLPCN]
Assay Submitter (PI): Richard Youle, National Institute of Neurological Disorders and Strokes (NINDS), NIH
[1] Narendra, D., et al., Parkin is recruited selectively to impaired mitochondria and promotes their autophagy. J Cell Biol, 2008. 183(5): p. 795-803.
[2] Suen, D.F., et al., Parkin overexpression selects against a deleterious mtDNA mutation in heteroplasmic cybrid cells. Proc Natl Acad Sci U S A, 2010. […] 11835-40.
[3] Cheng K, Inglese J. A coincedence reporter-gene system for high-throughput screening. Nat Methods. 2012: 9(10);937
Five microliters (1,500 cells/well) of the Parkin coincidence reporter cells were seeded to 1536 well assay plates (Greiner Catalog # 789173-F) and incubated at 37 C, 5% CO2 for 24 hours. Compounds (23 nL) were pinned using the Kalypsys robotic system equipped with 1536 pin head adaptor in 7-point dose response. The assay plates were incubated for additional 24 hr at 37 C, 5% CO2 followed by a volume reduction in each well to 2 uL using an automated plate washer/aspirator. Following the volume reduction,2 uL of FLuc detection reagent and plates were incubated for 10 minutes at room temperature. The FLuc luminescence signal was obtained using the PerkinElmer ViewLux plate imager and then 2 uL of NanoLuc detection reagent was added to the plates. After another 10 minute incubation, NanoLuc signal was obtained using the PerkinElmer ViewLux plate imager as before. Data from each channel was normalized to DMSO (neutral control) and the positive control compounds (100%).

Compound | outcome
N[C@@H](Cc1ccc(O)c(O)c1)C(=O)O | inactive
CCN(CC)CCn1c(=O)c(Cc2ccc(OC)cc2)nc2ccccc21 | inactive
COc1cc2nc(N3CCCN(C)CC3)nc(NC3CCN(Cc4ccccc4)CC3)c2cc1OC | inactive
NC(=O)c1cccc(N)c1 | inactive
CC(=O)[C@H]1CC[C@H]2[C@@H]3CCC4=CC(=O)CC[C@]4(C)[C@H]3CC[C@]12C | inactive
Nc1nc(N)c2nc(CNc3ccc(C(=O)NC(CCC(=O)O)C(=O)O)cc3)cnc2n1 (configuration not stated) | inactive
CCN1CCCC1CNC(=O)c1cc(S(N)(=O)=O)ccc1OC (configuration not stated) | inactive
CC1CC2C3CCC4=CC(=O)C=C[C@]4(C)[C@@]3(F)[C@@H](O)C[C@]2(C)[C@@]1(O)C(=O)CO (some centres not stated) | inactive
Cc1ccc(S(=O)(=O)N[C@@H](Cc2ccccc2)C(=O)CCl)cc1 | inactive
CCCCS(=N)(=O)CCC(N)C(=O)O (configuration not stated) | inactive
COc1cc2ncnc(Nc3cccc(Cl)c3)c2cc1OC | inactive
CC(C)NCC(O)c1ccc(NS(C)(=O)=O)cc1 (configuration not stated) | inactive
O=C(O)C1CCCN(CCC=C(c2ccccc2)c2ccccc2)C1 (configuration not stated) | inactive
CCN(CC)CC#CCOC(=O)C(O)(c1ccccc1)C1CCCCC1 (configuration not stated) | inactive
OCc1ccc(-c2nn(Cc3ccccc3)c3ccccc23)o1 | inactive
CC1=C(C(=O)O)N2C(=O)[C@@H](NC(=O)C(N)c3ccccc3)[C@H]2SC1 (some centres not stated) | inactive
NC(=O)c1ccc2[nH]ccc2c1 | inactive
